Laboratory results taken from PubChem BioAssay AID1159580 (chemical genetic matrix, 2015).
Several values for one entry are separate records, joined by “and”; a condition that tells them apart may be missing. Equal values may be shown once. In all, about 5,500 compounds went through this assay and about 2,000 (36%) were called active. About 18% were inconclusive and are not listed. Rule as the data show it: active = normalized growth mostly below about 0.91 (no sharp cut-off); inconclusive = no clear call, values can overlap the other calls; inactive = mostly above about 0.92. Some of the results follow.

Experiment: chemical genetic growth profiling, strain panel (AID 1159580);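 also: tested at 20 µM; growth read once vehicle control cultures reached saturation at 30 °C; 1 = growth at the plate median or of vehicle wells; lower values mean less growth of the strain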
Settings: S. cerevisiae deletion strains, growth OD

Measured: normalized growth

COc1ccccc1OCCNCC(O)COc1cccc2[nH]c3ccccc3c12 (stereo unspecified)
inactive: locus YAL013W, strain DEP1, stronger effect = lower value 0.999 | locus YAL021C, strain ccr4, stronger effect = lower value 1.01 | locus YAL026C, strain drs2, stronger effect = lower value 1.01 | locus YAL030W, strain snc1, stronger effect = lower value 1.02 | locus YBR009C, strain hhf1, stronger effect = lower value 1.02 | locus YBR021W, strain FUR4, stronger effect = lower value 0.988 | locus YBR023C, strain chs3, stronger effect = lower value 1.01 | locus YBR171W, strain sec66, stronger effect = lower value 1.02 | locus YBR229C, strain ROT2, stronger effect = lower value 1 | locus YBR231C, strain swc5, stronger effect = lower value 0.993 | locus YBR279W, strain paf1, stronger effect = lower value 1 | locus YCL011C, strain gbp2, stronger effect = lower value 1.01 | locus YCL016C, strain dcc1, stronger effect = lower value 1.03 | locus YCL029C, strain bik1, stronger effect = lower value 1.02 | locus YCL069W, strain vba3, stronger effect = lower value 1.01 | locus YCR088W, strain abp1, stronger effect = lower value 1.04 | locus YDL005C, strain med2, stronger effect = lower value 1.02 | locus YDL035C, strain GPR1, stronger effect = lower value 0.98 | locus YDL040C, strain nat1, stronger effect = lower value 1.02 | locus YDL074C, strain BRE1, stronger effect = lower value 0.957 | locus YDL101C, strain DUN1, stronger effect = lower value 1.01 | locus YDL134C, strain PPH21, stronger effect = lower value 1 | locus YDL185W, strain tfp1, stronger effect = lower value 1.01 | locus YDL192W, strain arf1, stronger effect = lower value 1.02 | locus YDR001C, strain nth1, stronger effect = lower value 1.01 | locus YDR069C, strain doa4, stronger effect = lower value 1 | locus YDR101C, strain arx1, stronger effect = lower value 1.01 | locus YDR137W, strain rgp1, stronger effect = lower value 1.05 | locus YDR150W, strain NUM1, stronger effect = lower value 1 | locus YDR159W, strain sac3, stronger effect = lower value 1.04 | locus YDR162C, strain NBP2, stronger effect = lower value 0.974 | locus YDR195W, strain ref2 1 | locus YDR297W, strain sur2, stronger effect = lower value 1.01 | locus YDR318W, strain mcm21, stronger effect = lower value 1.01 | locus YDR334W, strain swr1, stronger effect = lower value 1.03 | locus YDR335W, strain msn5, stronger effect = lower value 1 | locus YDR388W, stronger effect = lower value 1.01 | locus YDR392W, strain spt3, stronger effect = lower value 1.01 | locus YDR502C, strain sam2, stronger effect = lower value 1 | locus YEL003W, strain gim4, stronger effect = lower value 1.02 | locus YEL037C, strain rad23, stronger effect = lower value 1 | locus YEL061C, strain CIN8 (second series), stronger effect = lower value 1 | locus YEL061C, strain CIN8, stronger effect = lower value 0.997 | locus YER015W, strain faa2, stronger effect = lower value 1.02 | locus YER016W, strain bim1, stronger effect = lower value 0.986 | locus YER110C, stronger effect = lower value 1.02 | locus YER111C, strain swi4, stronger effect = lower value 1.02 | locus YER155C, strain BEM2 (second series), stronger effect = lower value 1.02 | locus YER155C, strain BEM2, stronger effect = lower value 0.986 | locus YER167W, strain BCK2, stronger effect = lower value 1 | locus YFR010W, strain ubp6, stronger effect = lower value 1.02 | locus YGL078C, strain dbp3, stronger effect = lower value 1.02 | locus YGL086W, strain mad1, stronger effect = lower value 1.01 | locus YGL167C, strain pmr1, stronger effect = lower value 1.02 | locus YGL173C, strain kem1, stronger effect = lower value 1.03 | locus YGL227W, strain vid30, stronger effect = lower value 1.01 | locus YGL240W, strain doc1, stronger effect = lower value 1.02 | locus YGL248W, strain PDE1, stronger effect = lower value 1.01 | locus YGL253W, strain hxk2, stronger effect = lower value 1.02 | locus YGR078C, strain PAC10, stronger effect = lower value 0.968 | locus YGR135W, strain pre9, stronger effect = lower value 1.01 | locus YGR229C, strain SMI1, stronger effect = lower value 0.957 | locus YGR252W, strain gcn5, stronger effect = lower value 0.948 | locus YHR013C, strain ard1, stronger effect = lower value 1.03 | locus YHR027C, strain rpn1, stronger effect = lower value 0.994 | locus YHR030C, strain SLT2, stronger effect = lower value 1.01 and 0.992 | locus YHR079C, strain IRE1 (second series), stronger effect = lower value 1.02 | locus YHR079C, strain IRE1, stronger effect = lower value 0.999 | locus YHR094C, strain hxt1, stronger effect = lower value 1.01 | locus YHR129C, strain ARP1, stronger effect = lower value 1.01 | locus YHR142W, strain chs7, stronger effect = lower value 1.03 | locus YHR200W, strain rpn10, stronger effect = lower value 1.02 | locus YIL066C, strain RNR3, stronger effect = lower value 1 | locus YIL073C, strain SPO22, stronger effect = lower value 1.11 | locus YIL125W, strain kgd1, stronger effect = lower value 1.02 | locus YIR030C, strain dcg1, stronger effect = lower value 1.02 | locus YJL092W, strain hpr5, stronger effect = lower value 1.01 | locus YJL095W, strain BCK1 (second series), stronger effect = lower value 1.02 | locus YJL095W, strain BCK1, stronger effect = lower value 0.976 and 1.01 | locus YJL115W, strain asf1, stronger effect = lower value 1.01 | locus YJL129C, strain trk1, stronger effect = lower value 1.02 | locus YJL134W, strain LCB3, stronger effect = lower value 1 | locus YJL154C, strain vps35, stronger effect = lower value 1.01 | locus YJL164C, strain tpk1, stronger effect = lower value 1.02 | locus YJL166W, strain qcr8, stronger effect = lower value 1.03 | locus YJL168C, strain set2, stronger effect = lower value 1.01 | locus YJL187C, strain SWE1 (second series), stronger effect = lower value 1.01 | locus YJL187C, strain SWE1, stronger effect = lower value 1.01 | locus YJR043C, strain POL32, stronger effect = lower value 0.998 | locus YJR066W, strain TOR1, stronger effect = lower value 0.935 | locus YJR075W, strain HOC1, stronger effect = lower value 0.983
